In PubChem BioAssay (NCATS):
Records with an inconclusive call do not appear. Calls of active or inactive are those of the source. Calls follow the shape of the full dose curve.

Test: Primary qHTS to identify inhibitors of SARS-CoV-2 cell entry (AID 1645846); also: nearly all actives have a fitted effect of over 45% in size
Conditions: SARS-CoV-2 pseudovirus cell entry assay, luminescence; activity change, negative = inhibition: at 57.1 µM (top of the series) unless noted; series mostly up to 57.1 µM
Procedure, shortened: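 Entry measured by luciferase signal 48 h after adding SARS-CoV-2-S pseudotyped MLV particles to HEK293-ACE2 cells preincubated 1 h with compounds. Normalisation: bald particles and spike particles.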
Potency is read from the fitted curve at half-maximal effect.

| SMILES | outcome | activity change, negative = inhibition | Potency |
| --- | --- | --- | --- |
| Cc1ccn(-c2ccc(-c3ncco3)cc2)c(=O)c1-c1ccc2nc(N)ncc2c1 | inactive |  |  |
| Nc1nc(N)c2nc(-c3cccc(O)c3)c(-c3cccc(O)c3)nc2n1 |  | -9.58% |  |
| NC(=O)N1CCC(CC(=O)N2CCC([C@H]3c4ncc(Br)cc4CCc4cc(Cl)cc(Br)c43)CC2)CC1 |  | -87.3% |  |
| COc1cc2ncnc(Nc3cccc(Br)c3)c2cc1OC |  | -19.5% |  |
| Cc1c(Cn2c(C)nc3c(C(=O)O)cc(N4CCOCC4)cc32)cccc1C(F)(F)F |  | -3.96% |  |
| CC1=C(CC(=O)O)c2cc(F)ccc2C1=Cc1ccc(S(C)=O)cc1 (stereo not drawn) |  | -11.8% |  |
| C[C@@H](NC(=O)c1ncnc(N)c1Cl)c1ncc(C(=O)Nc2cc(C(F)(F)F)c(Cl)cn2)s1 |  | -12.7% |  |
| Cn1cc(C2=C(c3c4n(c5ccccc35)CCC(CN)C4)C(=O)NC2=O)c2ccccc21 (stereo not drawn) |  | -9.15% [at 11.3 µM] |  |
| O=C(Nc1cccc(Br)c1)c1cccc(S(=O)(=O)N2CCCCCC2)c1 |  |  | 31.6 µM (active) |
| Cc1ccc(NC(=O)c2cccc(N(C)C)c2)cc1NC(=O)c1ccc(O)cc1 | inactive |  |  |
| CCOC(=O)C1=C(C)NC(=S)NC1c1cccc(O)c1 (stereo not drawn) |  | -13.9% |  |
| COc1ccc(C=Cc2cc(OC)c(OC)c(OC)c2)cc1NC(=O)[C@H](N)CO |  | -66.1% |  |
| COCCOc1ccc2c(c1)ncn2-c1ccc2cccc(N3CCC(N)CC3)c2n1 |  |  | 12.6 µM (active) |
